According to PubChem BioAssay (NCI):
About 79,000 compounds went through this panel and 15% of them were active in at least one assay; those are over-represented in the sample as a whole. No stated cut-off is given here; in the data, active means growth inhibition above about 70%; inactive means the rest.

How the values were obtained:
[1] = NCI Yeast Anticancer Drug Screen. Data for the rad50 strain (AID 155);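 further: 0% = growth of vehicle-only cultures of the same strain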; details: S. cerevisiae rad50 strain growth inhibition; at 50.0 µM; hits give high values
Summary of the method: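 Vehicle-treated cultures provide the reference for the growth inhibition reported for compound-exposed, repair-deficient yeast.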

[2] = NCI Yeast Anticancer Drug Screen. Data for the mec2-1 strain (AID 157); details: S. cerevisiae mec2-1 strain, at 50.0 µM, hits give high values
Summary of the method: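 Yeast mec2-1 mutant treated with compound. Readout: growth inhibition vs vehicle controls.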

[3] = NCI Yeast Anticancer Drug Screen. Data for the sgs1 mgt1 strain (AID 161);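 further: 0% = growth of cultures given vehicle only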; details: S. cerevisiae sgs1 mgt1 strain, at 50.0 µM, hits give high values
Summary of the method: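 Inhibition of yeast growth, normalised to vehicle-treated controls, is reported for a strain bearing genetic alterations in DNA damage repair.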

[4] = NCI Yeast Anticancer Drug Screen. Data for the cln2 rad14 strain (AID 165);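 further: 0% = growth equal to vehicle treated cultures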; details: S. cerevisiae cln2 rad14 strain, at 50.0 µM, hits give high values
Summary of the method: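 cln2 rad14 yeast strain; compound exposure; growth inhibition read vs vehicle controls.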

[5] = NCI Yeast Anticancer Drug Screen. Data for the bub3 strain (AID 167); details: S. cerevisiae bub3 mutant strain, at 50.0 µM, hits give high values
Summary of the method: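 Mutant yeast screening strain plus compound; vehicle-treated cultures serve as the 0% inhibition reference.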

[6] = NCI Yeast Anticancer Drug Screen. Data for the mlh1 rad18 strain (AID 175); details: S. cerevisiae mlh1 rad18 strain growth inhibition; at 50.0 µM; hits give high values
Summary of the method: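 Yeast w/ defined DNA-repair lesions; compound exposure; growth vs vehicle controls → % inhibition.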

Measured: growth inhibition

CC(C)(C)C(C)(C)CC(N)=O
inactive: [1] 7.25% | [2] -15.7% | [3] -4.3% | [4] -3.6% | [5] 10.9% | [6] -9.1%

C[S+]1CC2C3CC(C#N)C(C3)C2C1 (stereo not given)
inactive: [1] 2.4% | [2] 11.2% | [3] 2.95% | [4] -28.1% | [5] -1.85% | [6] 16.9%

CC(=O)N(CCCCNC(=O)C(F)(F)F)CCCNC(=O)C(F)(F)F
inactive: [1] 2.7% | [2] -6.5% | [3] 6.55% | [4] 5.15% | [5] -26.8% | [6] -58.5%

CCCOC(=O)c1ccc(Cl)c(Cl)c1
inactive: [1] 10.6% | [2] 7.85% | [3] 2.5% | [4] -58.2% | [5] -6.15% | [6] 5.9%

COc1ccc(-c2nnc(-c3nsc4ccccc34)o2)cc1
inactive: [1] -12.8% | [2] -31.9% | [3] -21.5% | [4] -2.5% | [5] 18.5% | [6] -14.1%

CN(C)CC(O)CO (stereo not given)
inactive: [1] 38.5% | [2] -4% | [3] -6.5% | [4] -45.1% | [5] 21.7% | [6] 22%

N/N=C(\c1nc2ccc([N+](=O)[O-])cc2[nH]c1=O)C(O)c1ccc(Cl)c(Cl)c1 (stereo not given)
inactive: [1] 5.7% | [2] -6.65% | [3] -11.1% | [4] -12.7% | [5] 22.3% | [6] -6.6%

CN(C)c1ccc(Cc2ccc(N(C)C)cc2[N+](=O)[O-])c([N+](=O)[O-])c1
inactive: [1] -4.35% | [2] 11.2% | [3] 19.9% | [4] 6.1% | [5] 15.3% | [6] -1.35%

O=C(O)C(Nc1ccccc1)c1ccccc1 (stereo not given)
inactive: [1] 13.4% | [2] 3.75% | [3] 9.45% | [4] -21.9% | [5] 4.65% | [6] -6.95%

Cn1c(COc2ccc(/C=N\N3CCN(/N=C\c4ccc(OCc5c[n+]6ccccc6n5C)cc4)CC3)cc2)c[n+]2ccccc12
inactive: [1] -15.8% | [2] 11.8% | [3] 29.6% | [4] 25.7% | [5] -5.95% | [6] 44%

CC(=O)Nc1ccc(F)c([N+](=O)[O-])c1
inactive: [1] -6.45% | [2] -19.6% | [3] 3.35% | [4] -13.7% | [5] -14.9% | [6] 5.7%

COC1(OC)CC2C(=O)N(Cc3ccccc3)C1C=C2S(=O)(=O)c1ccccc1 (stereo not given)
inactive: [1] 2.5% | [2] 9.65% | [3] -18.2% | [4] -47.5% | [5] 1.55% | [6] 8.25%

COCCNC(=O)/C=C\C(=O)O
inactive: [1] 3.35% | [2] -3.55% | [3] -2.95% | [4] -49.4% | [5] 12.2% | [6] -3.8%

CCCCCCCCCCCCCCCC(=O)CCCCCCCCCCCCCCC
inactive: [1] 21.1% | [2] -15.9% | [3] 6.35% | [4] -3.8% | [5] -0.95% | [6] 28.9%

Cc1cccc(C(C#N)C(=O)CCCC(=O)Nc2ccccc2[N+](=O)[O-])c1 (stereo not given)
inactive: [1] -44.1% | [2] 9.4% | [3] 5.15% | [4] -36.6% | [5] 6.9% | [6] 11%

C[N+](C)(C)C/C=C/C[N+](C)(C)C
inactive: [1] 9.85% | [2] -3.1% | [3] -5.95% | [4] -22.3% | [5] 0.85% | [6] 1.85%

CCOC(=O)/C=C1\CCC(C)n2c1nccc2=O (stereo not given)
inactive: [1] -14.1% | [2] 4.8% | [3] -6% | [4] -7.5% | [5] 14.5% | [6] 14.3%

O=C(Nc1ccc2c(O)c(N=Nc3ccc(N=Nc4ccc(S(=O)(=O)O)cc4)cc3)c(S(=O)(=O)O)cc2c1)c1ccccc1
inactive: [1] 18.9% | [2] -5.8% | [3] 2.9% | [4] -9.1% | [5] 8.8% | [6] 14.7%

FC(F)(F)c1ccc(C(Nc2nncs2)Nc2nncs2)cc1
inactive: [1] -6.9% | [2] -6.7% | [3] -4.5% | [4] -8.35% | [5] 7.6% | [6] 0.75%

O=C(Cl)CCc1ccnc2ccccc12
inactive: [1] 0.5% | [2] 3.25% | [3] 4.2% | [4] -8.45% | [5] 2.4% | [6] 11.2%
